Records with an inconclusive call do not appear. Active and inactive are the calls of the source. The calls were made as follows: active = hit-call score of the fitted dose curve at least 0.9, where 1 is the maximum; inconclusive = response in the unintended direction; inactive = score below 0.9.
Columns and labels:
[1] = target: Retinoic acid receptor alpha (Homo sapiens) (UniProt P10276); experiment: NVS_NR_hRARa_Agonist: NovaScreen (NVS) Nuclear Receptor Binding Assay for human Retinoic Acid Alpha Receptor Agonism (RAR) (AID 2283361)
How it was run: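 Agonist-mode TR-FRET binding format using extracted protein, measured at 2 h post-dosing. Initial duplicate single-point screen at 25 uM preceded concentration series for actives; activity was normalized to DMSO baseline.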

[2] = system: guinea pig Dopamine Transporter (DAT), gene 100714898; experiment: NVS_TR_gDAT: NovaScreen (NVS) Transporter Assay for guinea pig Dopamine Transporter (DAT) (AID 2283369);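 also: active compounds lower bound radioligand signal relative to DMSO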
How it was run: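 Test chemicals were incubated 2 h with guinea pig striatal membranes and a radioligand; bound label was separated by filtration and counted. Screening ran at 25 uM, followed by concentration-response testing to a 50 uM maximum.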

[3] = target: Peroxisome proliferator-activated receptor gamma (Homo sapiens) (UniProt P37231); experiment: NVS_NR_hPPARg: NovaScreen (NVS) Nuclear Receptor Binding Assay for human Peroxisome Proliferator-activated Receptor gamma (PPARg) (AID 2283370)
How it was run: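 Fluorescence polarization measures competitive binding to extracted PPARg in a cell-free format. Reading is taken at 2 h; activity is signal loss relative to DMSO. Screening at 25 uM in duplicate preceded confirmatory dose series.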

[4] = target: PGR (gene 5241) (UniProt P06401); experiment: NVS_NR_hPR: NovaScreen (NVS) Nuclear Receptor Binding Assay for human Progestron Receptor (PR) (AID 2283360);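 also: active means loss of bound radioligand signal versus DMSO baseline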
How it was run: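 T47D lysate; tritiated or iodinated radioligand; scintillation count at 18 h. DMSO = negative control/baseline. Primary: 25 uM, duplicate. Secondary: concentration series for actives.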

[5] = target: guinea pig Sigma Receptor, Non-selective Binding, SIGMAR1 (gene 100135589) (UniProt Q60492); experiment: NVS_OR_gSIGMA_NonSelective: NovaScreen (NVS) Nuclear Receptor Binding Assay for guinea pig Sigma Receptor, Non-selective Binding (AID 2283367)
How it was run: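 Guinea pig brain membrane sigma sites were labelled with a radioligand, and bound radioactivity was counted after filtration 1 h post-dose. Compounds were screened at 25 uM in duplicate, then retested as concentration series when active.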

[6] = target: human Thyroid Receptor Alpha (TRa), THRA (gene 7067) (UniProt P10827); experiment: NVS_NR_hTRa_Antagonist: NovaScreen (NVS) Nuclear Receptor Binding Assay for human Thyroid Receptor Alpha Antagonism (TRa) (AID 2283362)
How it was run: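 Chemicals were first screened in duplicate at 25 uM, then actives were retested in concentration series. Binding to the extracted receptor was measured 1 h after dosing by AlphaLISA chemiluminescence, with decreased signal versus DMSO scored as activity.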

[7] = target: Glucocorticoid receptor (Homo sapiens) (UniProt P04150); experiment: NVS_NR_hGR: NovaScreen (NVS) Nuclear Receptor Binding Assay for human Glucocorticoid Receptor (GR) (AID 2283363)
How it was run: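 Compounds first tested in duplicate at 25 uM, actives followed up in concentration series. Binding to extracted GR protein measured as competitive radioligand displacement, filter scintillation read 16 h post-dosing, normalised to DMSO.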

[8] = target: human Adenosine Transporter (Adot), SLC29A1 (gene 2030) (UniProt Q99808); experiment: NVS_TR_hAdoT: NovaScreen (NVS) Transporter Assay for human Adenosine Transporter (Adot) (AID 2283368)
Procedure: NVS_TR_hAdoT is a biochemical, single-readout assay that uses extracted gene-proteins from U937 in a cell-free assay. Measurements were taken 1 hour after chemical dosing in a 96-well plate.NVS_TR_hAdoT is one of one assay component(s) measured or calculated from the NVS_TR_hAdoT assay. It is designed to make measurements of radioligand binding, a form of binding reporter, as detected with scintillation counting signals by Filter-based radiodetection technology.Data from the assay component NVS_TR_hAdoT was analyzed into 1 assay endpoint. This assay endpoint, NVS_TR_hAdoT, was analyzed in the positive analysis fitting direction relative to DMSO as the negative control and baseline of activity. Using a type of binding reporter, loss-of-signal activity can be used to understand changes in the binding as they relate to the gene SLC29A1. Furthermore, this assay endpoint can be referred to as a primary readout, because the performed assay has only produced 1 assay endpoint. To generalize the intended target to other relatable targets, this assay endpoint is annotated to the transporter intended target family, where the subfamily is nucleoside transporter.
Binding assays used specific radioligands (tritiated, iodinated) with non-radioactive competitive displacement ligands in agonist or antagonist protocols (as indicated) and various reference compounds and inhibitors to titrate specific binding to receptors and transporters. Most enzyme assays (CYPs, kinases, phosphatases, proteases, HDACs) used recombinant protein and specific substrates (fluorescence mostly, some colorimetric and radioactive) and inhibitors, followed by a biochemical separation of substrate and product. All assays for the biochemical HTS were initially run in duplicate at a single concentration (10 uM for CYP450 assays and 25 uM for all others). Assay-chemical combinations meeting a pre-defined threshold (e.g., 30% inhibition and other criteria defined below) were then run in singleton concentration-response format with maximum concentration of 20 uM for CYPs and 50 uM for all others. […]

[9] = target: rat Androgen Receptor (AR), Ar (gene 24208) (UniProt P15207); experiment: NVS_NR_rAR: NovaScreen (NVS) Nuclear Receptor Binding Assay for rat Androgen Receptor (AR) (AID 2283366)
Procedure: NVS_NR_rAR is a biochemical, single-readout assay that uses extracted gene-proteins from Testosterone pre-treated rat prostate in a tissue-based cell-free assay. Measurements were taken 18 hours after chemical dosing in a 96-well plate.NVS_NR_rAR is one of one assay component(s) measured or calculated from the NVS_NR_rAR assay. It is designed to make measurements of radioligand binding, a form of binding reporter, as detected with scintillation counting signals by Filter-based radiodetection technology.Data from the assay component NVS_NR_rAR was analyzed into 1 assay endpoint. This assay endpoint, NVS_NR_rAR, was analyzed in the positive analysis fitting direction relative to DMSO as the negative control and baseline of activity. […] Furthermore, this assay endpoint can be referred to as a primary readout, because the performed assay has only produced 1 assay endpoint. […]
Binding assays used specific radioligands (tritiated, iodinated) with non-radioactive competitive displacement ligands in agonist or antagonist protocols (as indicated) and various reference compounds and inhibitors to titrate specific binding to receptors and transporters. Most enzyme assays (CYPs, kinases, phosphatases, proteases, HDACs) used recombinant protein and specific substrates (fluorescence mostly, some colorimetric and radioactive) and inhibitors, followed by a biochemical separation of substrate and product. […]

[10] = target: Nuclear receptor subfamily 1 group I member 2 (Homo sapiens) (UniProt O75469); experiment: NVS_NR_hPXR: NovaScreen (NVS) Nuclear Receptor Binding Assay for human Pregnane X Receptor (PXR) (AID 2283365);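 also: a drop in FRET signal versus DMSO baseline means the compound binds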
How it was run: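 Binding was measured by time-resolved fluorescence resonance energy transfer after a 2 h exposure of extracted human PXR protein without cells. Compounds were first tested at 25 uM in duplicate, with concentration series for actives; DMSO defined baseline.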

Chain of guinea pig Sigma Receptor, Non-selective Binding, SIGMAR1 (gene 100135589) (Q60492 whole entry, looked up): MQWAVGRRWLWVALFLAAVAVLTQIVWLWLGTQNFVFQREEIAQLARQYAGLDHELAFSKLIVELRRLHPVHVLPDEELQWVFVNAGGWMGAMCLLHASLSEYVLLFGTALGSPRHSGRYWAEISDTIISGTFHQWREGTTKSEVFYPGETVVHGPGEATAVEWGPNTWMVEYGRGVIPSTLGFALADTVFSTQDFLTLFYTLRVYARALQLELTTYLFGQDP
Chain of human Thyroid Receptor Alpha (TRa), THRA (gene 7067) (P10827 whole entry, looked up): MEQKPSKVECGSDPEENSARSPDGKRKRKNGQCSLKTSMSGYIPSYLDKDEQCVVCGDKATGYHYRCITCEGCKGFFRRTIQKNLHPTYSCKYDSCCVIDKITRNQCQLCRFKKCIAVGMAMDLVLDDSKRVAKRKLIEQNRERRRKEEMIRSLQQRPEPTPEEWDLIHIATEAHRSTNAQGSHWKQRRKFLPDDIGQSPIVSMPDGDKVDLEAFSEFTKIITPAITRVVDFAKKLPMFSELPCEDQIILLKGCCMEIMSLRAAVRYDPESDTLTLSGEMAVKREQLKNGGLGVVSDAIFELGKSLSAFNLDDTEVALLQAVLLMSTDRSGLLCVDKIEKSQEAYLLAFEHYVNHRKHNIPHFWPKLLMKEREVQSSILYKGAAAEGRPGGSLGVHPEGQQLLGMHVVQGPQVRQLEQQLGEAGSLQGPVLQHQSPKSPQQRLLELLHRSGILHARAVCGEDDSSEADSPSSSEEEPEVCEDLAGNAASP
Chain of Glucocorticoid receptor (Homo sapiens) (P04150 whole entry, looked up): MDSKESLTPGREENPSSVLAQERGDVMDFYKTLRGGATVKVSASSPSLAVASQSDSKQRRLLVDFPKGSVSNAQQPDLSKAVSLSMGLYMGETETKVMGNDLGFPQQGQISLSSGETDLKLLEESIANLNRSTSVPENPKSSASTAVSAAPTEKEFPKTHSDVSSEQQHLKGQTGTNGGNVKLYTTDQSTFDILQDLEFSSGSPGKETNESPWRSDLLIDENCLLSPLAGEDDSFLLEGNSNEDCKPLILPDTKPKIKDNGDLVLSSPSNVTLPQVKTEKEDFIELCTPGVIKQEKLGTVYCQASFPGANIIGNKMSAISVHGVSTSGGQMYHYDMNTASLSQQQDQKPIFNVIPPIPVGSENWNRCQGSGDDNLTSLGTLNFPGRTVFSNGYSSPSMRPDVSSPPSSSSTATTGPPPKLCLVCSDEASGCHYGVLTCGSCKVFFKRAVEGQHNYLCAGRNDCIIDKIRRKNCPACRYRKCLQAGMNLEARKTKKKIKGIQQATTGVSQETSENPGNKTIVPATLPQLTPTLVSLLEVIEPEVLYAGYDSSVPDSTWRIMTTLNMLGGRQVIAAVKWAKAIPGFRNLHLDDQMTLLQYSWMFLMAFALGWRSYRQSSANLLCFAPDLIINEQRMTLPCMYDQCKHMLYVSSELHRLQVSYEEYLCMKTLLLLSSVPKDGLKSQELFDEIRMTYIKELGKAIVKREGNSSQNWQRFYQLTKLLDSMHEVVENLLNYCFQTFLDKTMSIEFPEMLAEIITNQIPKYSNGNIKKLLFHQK
Chain of PGR (gene 5241) (P06401 whole entry, looked up): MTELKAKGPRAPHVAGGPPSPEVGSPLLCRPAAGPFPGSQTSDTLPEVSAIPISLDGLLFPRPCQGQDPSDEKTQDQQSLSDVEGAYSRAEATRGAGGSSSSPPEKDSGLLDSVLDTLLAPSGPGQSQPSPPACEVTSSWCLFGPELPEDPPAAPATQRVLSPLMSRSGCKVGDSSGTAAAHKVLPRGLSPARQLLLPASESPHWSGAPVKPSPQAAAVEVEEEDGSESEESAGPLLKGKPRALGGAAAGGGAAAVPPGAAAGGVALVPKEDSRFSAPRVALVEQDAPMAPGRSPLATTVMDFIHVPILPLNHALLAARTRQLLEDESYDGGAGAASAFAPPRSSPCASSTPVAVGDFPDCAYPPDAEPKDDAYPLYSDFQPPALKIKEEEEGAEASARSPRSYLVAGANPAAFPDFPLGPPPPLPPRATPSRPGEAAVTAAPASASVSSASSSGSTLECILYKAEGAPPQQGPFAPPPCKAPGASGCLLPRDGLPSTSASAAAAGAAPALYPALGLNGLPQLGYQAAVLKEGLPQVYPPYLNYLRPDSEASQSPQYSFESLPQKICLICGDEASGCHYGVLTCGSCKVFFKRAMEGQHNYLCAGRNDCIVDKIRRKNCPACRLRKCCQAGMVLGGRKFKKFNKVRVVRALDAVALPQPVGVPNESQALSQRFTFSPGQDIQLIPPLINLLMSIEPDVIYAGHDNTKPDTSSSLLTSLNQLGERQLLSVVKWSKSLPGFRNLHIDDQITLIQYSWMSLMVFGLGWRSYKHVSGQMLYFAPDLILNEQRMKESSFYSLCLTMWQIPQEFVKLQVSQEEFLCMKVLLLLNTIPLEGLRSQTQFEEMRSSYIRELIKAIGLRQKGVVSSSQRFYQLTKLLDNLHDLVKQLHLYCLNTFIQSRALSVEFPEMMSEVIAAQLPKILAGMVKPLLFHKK
Chain of human Adenosine Transporter (Adot), SLC29A1 (gene 2030) (Q99808 whole entry, looked up): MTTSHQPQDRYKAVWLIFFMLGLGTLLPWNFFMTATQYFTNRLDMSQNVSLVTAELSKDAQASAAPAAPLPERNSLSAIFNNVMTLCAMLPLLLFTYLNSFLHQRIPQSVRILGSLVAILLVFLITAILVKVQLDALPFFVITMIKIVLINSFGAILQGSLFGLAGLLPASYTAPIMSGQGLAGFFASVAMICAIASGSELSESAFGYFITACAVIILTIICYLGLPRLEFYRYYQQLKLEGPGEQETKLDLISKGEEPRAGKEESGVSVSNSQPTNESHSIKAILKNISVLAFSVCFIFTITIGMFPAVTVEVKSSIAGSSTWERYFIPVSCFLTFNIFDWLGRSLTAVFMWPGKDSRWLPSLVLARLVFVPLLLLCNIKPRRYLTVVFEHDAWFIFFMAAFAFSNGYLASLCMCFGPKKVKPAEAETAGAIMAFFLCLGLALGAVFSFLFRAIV
Chain of Nuclear receptor subfamily 1 group I member 2 (Homo sapiens) (O75469 whole entry, looked up): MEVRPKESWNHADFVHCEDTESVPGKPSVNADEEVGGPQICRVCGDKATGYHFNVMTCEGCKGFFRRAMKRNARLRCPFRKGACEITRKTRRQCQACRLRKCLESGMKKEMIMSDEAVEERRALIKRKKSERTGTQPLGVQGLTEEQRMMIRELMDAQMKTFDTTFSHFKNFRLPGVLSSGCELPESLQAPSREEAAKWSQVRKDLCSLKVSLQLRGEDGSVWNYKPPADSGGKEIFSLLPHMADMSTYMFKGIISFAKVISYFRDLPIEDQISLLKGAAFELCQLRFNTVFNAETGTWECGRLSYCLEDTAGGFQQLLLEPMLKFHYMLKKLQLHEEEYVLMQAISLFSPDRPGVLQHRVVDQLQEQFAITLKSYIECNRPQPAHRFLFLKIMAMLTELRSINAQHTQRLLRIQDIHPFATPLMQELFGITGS
Chain of Peroxisome proliferator-activated receptor gamma (Homo sapiens) (P37231 whole entry, looked up): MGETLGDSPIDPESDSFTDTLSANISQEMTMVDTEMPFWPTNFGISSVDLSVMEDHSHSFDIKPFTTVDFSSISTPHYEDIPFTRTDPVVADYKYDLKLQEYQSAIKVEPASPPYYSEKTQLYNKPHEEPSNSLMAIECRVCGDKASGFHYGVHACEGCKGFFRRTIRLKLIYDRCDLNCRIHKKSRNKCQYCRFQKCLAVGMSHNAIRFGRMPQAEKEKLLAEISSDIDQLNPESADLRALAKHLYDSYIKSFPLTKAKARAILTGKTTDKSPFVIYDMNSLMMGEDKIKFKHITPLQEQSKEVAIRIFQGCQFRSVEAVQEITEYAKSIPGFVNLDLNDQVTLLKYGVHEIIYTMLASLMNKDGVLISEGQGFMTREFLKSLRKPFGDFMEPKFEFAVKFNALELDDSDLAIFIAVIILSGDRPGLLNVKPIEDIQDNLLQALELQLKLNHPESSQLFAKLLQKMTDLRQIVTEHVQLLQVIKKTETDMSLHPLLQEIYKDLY
Chain of rat Androgen Receptor (AR), Ar (gene 24208) (P15207 whole entry, looked up): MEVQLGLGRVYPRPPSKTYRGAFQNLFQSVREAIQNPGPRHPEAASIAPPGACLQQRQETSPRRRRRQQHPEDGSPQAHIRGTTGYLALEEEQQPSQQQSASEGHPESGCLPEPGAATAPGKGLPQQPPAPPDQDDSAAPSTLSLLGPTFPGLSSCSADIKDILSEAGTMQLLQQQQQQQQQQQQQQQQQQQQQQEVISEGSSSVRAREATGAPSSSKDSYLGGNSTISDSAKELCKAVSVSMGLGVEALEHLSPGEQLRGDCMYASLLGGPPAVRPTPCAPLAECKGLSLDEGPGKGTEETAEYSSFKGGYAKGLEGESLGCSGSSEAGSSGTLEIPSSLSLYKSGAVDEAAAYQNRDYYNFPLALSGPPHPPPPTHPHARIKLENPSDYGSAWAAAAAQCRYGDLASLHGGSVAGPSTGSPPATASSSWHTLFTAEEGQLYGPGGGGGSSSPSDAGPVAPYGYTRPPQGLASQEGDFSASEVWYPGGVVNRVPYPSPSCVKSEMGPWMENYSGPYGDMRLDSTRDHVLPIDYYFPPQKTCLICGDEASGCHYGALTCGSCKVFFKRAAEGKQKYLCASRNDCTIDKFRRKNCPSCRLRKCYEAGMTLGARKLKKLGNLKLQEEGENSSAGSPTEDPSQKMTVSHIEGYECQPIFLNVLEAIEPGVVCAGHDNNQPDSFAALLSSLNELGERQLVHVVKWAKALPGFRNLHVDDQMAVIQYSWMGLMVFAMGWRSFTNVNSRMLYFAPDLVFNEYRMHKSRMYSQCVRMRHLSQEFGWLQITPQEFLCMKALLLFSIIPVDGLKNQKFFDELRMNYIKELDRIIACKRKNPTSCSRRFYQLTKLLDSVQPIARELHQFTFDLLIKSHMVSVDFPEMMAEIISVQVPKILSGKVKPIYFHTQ

SMILES: COc1cc(C(C)C)c2c(c1)S(=O)(=O)N(COc1cc(=O)n3cccc(OCCN4CCCCC4)c3n1)C2=O
- outcome [1]: inactive
- AC50 [2]: 4.1 µM (active)
- AC50 [3]: 6.25 µM (active)

SMILES: NC(=O)N1c2ccccc2C=Cc2ccccc21
- outcome [4]: inactive

SMILES: CCCCCCCCN(C)C
- outcome [1]: inactive
- AC50 [5]: 1.88 µM (active)

SMILES: c1ccc(C(O[C@@H]2CCCN(CCc3ccc4c(c3)OCO4)C2)c2ccccc2)cc1
- outcome [4]: inactive
- outcome [6]: inactive
- outcome [7]: inactive
- AC50 [5]: 2.6 µM (active)
- AC50 [2]: 0.943 µM (active)

SMILES: OCc1ccccc1
- outcome [4]: inactive
- outcome [3]: inactive

SMILES: NC(=O)NN=Cc1ccc([N+](=O)[O-])o1
- outcome [3]: inactive

SMILES: OC[C@H]1O[C@@](CO)(O[C@H]2O[C@H](CO)[C@@H](O)[C@H](O)[C@H]2O)[C@@H](O)[C@@H]1O
- outcome [4]: inactive

SMILES: CCCCCCCCCC
- outcome [4]: inactive
- outcome [5]: inactive
- outcome [2]: inactive

SMILES: Cc1nccn1-c1ccc(Sc2cccc(C3(C(N)=O)CCOCC3)c2)cc1
- AC50 [4]: 6.18 µM (active)
- AC50 [5]: 19.7 µM (active)
- outcome [8]: inactive
- AC50 [2]: 0.0243 µM (active)
- outcome [3]: inactive

SMILES: CC[C@H](C)C(=O)O[C@H]1C[C@H](O)C=C2C=C[C@H](C)[C@H](CC[C@@H](O)C[C@@H](O)CC(=O)O)[C@H]21
- AC50 [7]: 15.5 µM (active)

SMILES: CCc1cccc(CC)c1N
- outcome [4]: inactive

SMILES: OC[C@H]1O[C@@H]2O[C@H]3[C@H](O)[C@@H](O)[C@@H](O[C@H]4[C@H](O)[C@@H](O)[C@@H](O[C@H]5[C@H](O)[C@@H](O)[C@@H](O[C@H]6[C@H](O)[C@@H](O)[C@@H](O[C@H]7[C@H](O)[C@@H](O)[C@@H](O[C@H]1[C@H](O)[C@H]2O)O[C@@H]7CO)O[C@@H]6CO)O[C@@H]5CO)O[C@@H]4CO)O[C@@H]3CO
- outcome [6]: inactive

SMILES: C=CCc1cc(S(=O)(=O)c2ccc(O)c(CC=C)c2)ccc1O
- AC50 [7]: 4.59 µM (active)
- AC50 [9]: 4.5 µM (active)
- AC50 [8]: 25 µM (active)
- AC50 [2]: 13.2 µM (active)
- AC50 [3]: 0.621 µM (active)

SMILES: CCc1ccc(O)c(C(C)(C)C)c1
- outcome [4]: inactive

SMILES: C[C@]12C=CC(=O)C=C1CC[C@H]1[C@@H]3C[C@@H](O)[C@](O)(C(=O)CO)[C@@]3(C)C[C@H](O)[C@@]12F
- outcome [4]: inactive
- AC50 [7]: 0.0746 µM (active)
- outcome [10]: inactive

SMILES: OCCOCCOCCO
- AC50 [10]: 108 nM (active)

SMILES: CCCc1ccccc1
- outcome [4]: inactive

SMILES: CCn1nc(C)c2c1C(=O)NCC(c1ccc(O)cc1)=N2
- outcome [5]: inactive
- outcome [8]: inactive
- outcome [2]: inactive
- outcome [3]: inactive

SMILES: CCCOc1ccc(S(=O)(=O)N2CCN(CC)CC2)cc1-c1nc2c(CC)n(Cc3ccccn3)nc2c(=O)[nH]1
- outcome [4]: inactive

SMILES: CCN(CC)C(=S)SSC(=S)N(CC)CC
- AC50 [10]: 700 nM (active)
- AC50 [5]: 25 µM (active)
- outcome [2]: inactive

SMILES: CCCCC(CC)C(=O)OCCOCCOCCOC(=O)C(CC)CCCC (configuration not stated)
- outcome [6]: inactive
- outcome [5]: inactive

SMILES: CCOc1ccc2[nH]cc(C(=O)NCc3ccccc3)c(=O)c2n1
- outcome [3]: inactive

SMILES: O=S(=O)(O)c1ccc(N=Nc2c(O)ccc3cc(S(=O)(=O)O)ccc23)cc1
- outcome [4]: inactive

SMILES: CCCCCCCC/C=C\CCCCCCCC(=O)OC[C@@H](O)[C@H]1OC[C@H](O)[C@H]1O
- outcome [10]: inactive

SMILES: O=C(O)[C@H](O)[C@@H](O)C(=O)O
- outcome [4]: inactive

SMILES: Cc1ncc([C@@H](CCCCCCc2ccc3c(n2)NCCC3)CC(=O)O)cn1
- AC50 [5]: 14.5 µM (active)
- outcome [3]: inactive

SMILES: Cc1nc(-c2ccccn2)ncc1C(=O)Nn1cc(C)c2cc(F)ccc21
- outcome [10]: inactive

SMILES: OCC(CO)(CO)CO
- outcome [10]: inactive

SMILES: CC(C)C(=O)Nc1ccc([N+](=O)[O-])c(C(F)(F)F)c1
- outcome [6]: inactive
- outcome [5]: inactive

SMILES: CCCCCCCCCCCCCCCCOS(=O)(=O)O
- AC50 [10]: 12500 nM (active)
- AC50 [9]: 3.03 µM (active)
- AC50 [3]: 1.64 µM (active)

SMILES: C[C@@H](Oc1ccc(CNC(=O)c2cccnc2Oc2ccc3c(c2)OCO3)c(F)c1)C(=O)O
- outcome [4]: inactive
- AC50 [3]: 13.6 µM (active)

SMILES: CC(C)CCCCCCOC(=O)C1CCCCC1C(=O)OCCCCCCC(C)C (configuration not stated)
- outcome [6]: inactive

SMILES: Cn1cc[nH]c1=S
- outcome [4]: inactive

SMILES: c1ccc2c(c1)-c1cccc3c1c-2cc1ccccc13
- outcome [3]: inactive

SMILES: Cc1cccc(O)c1C
- outcome [3]: inactive

SMILES: O=C(NO)C1(NS(=O)(=O)c2ccc(Oc3ccc(F)cc3)cc2)CCOCC1
- AC50 [4]: 6.3 µM (active)

From PubChem BioAssay (EPA / NIEHS)
